Here are results for 36 compounds from PubChem BioAssay (NCATS).

Test [1] in a line: qHTS assay for measurement of the activity of small molecule inhibitors on Zika virus induced Caspase-3 activity in human iPSC derived neural progenitor cells (hNPCs) (AID 1224857). Note: nearly all actives have a fitted effect of over 65% in size. As to conditions: hNPCs ZIKV-induced caspase-3/7, Caspase-Glo luminescence, 6 h; series mostly up to 45.7 µM. In outline:
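Quantitative HTS format: human iPSC neural progenitors, 1 h compound pretreatment, ZIKV 2 FFU/cell for 6 h at 37 C. Percent inhibition derived from luminescent caspase-3/7 signal between uninfected and infected controls.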
In general terms: In qHTS, concentration-response curves come from the screen itself.

Test [2] is described as follows: qHTS assay for measurement of the activity of small molecule inhibitors on Zika virus induced Caspase-3 activity in human astrocytoma cells (AID 1224859). As to conditions: SNB-19 ZIKV-induced caspase-3/7, luminescence, 6 h; series mostly up to 45.7 µM. A digest of the protocol: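 Readout is luminescence from Caspase-Glo 3/7 added after a 6 h ZIKV infection (2 FFU/cell) of compound-pretreated (1 h) SNB-19 cells; data expressed as % inhibition versus uninfected and infected wells.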

A short description of test [3]: qHTS assay to identify small molecule inhibitors of chordoma cells - UCH-1 (AID 1259355). Note: nearly all actives have a fitted effect of over 55% in size. Note: potency is the fitted concentration of half-maximal effect. The following applies: UCH-1 chordoma viability, CellTiter-Glo, 48 h, combination, with auranofin plus four topoisomerase inhibitors; series mostly up to 46.1 µM. A digest of the protocol: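 A 48hr growth-inhibition format: each drug tested at 15 concentrations together with added auranofin, camptothecin, doxorubicin, rubitecan and topotecan, with cell viability quantified as CellTiter-Glo luminescence.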

Values without a mark were called inactive. Records with an inconclusive call do not appear. Entries that show only a call come without a potency. Active and inactive are the calls of the source. Calls come from the whole dose curve; as a rule, active = well fitted curve in the direction sought with a large enough effect; inconclusive = small, poorly fitted or top-dose-only effect, or another doubt; inactive = no such curve, though single readings can be large; an effect the other way counts as inactive or inconclusive.

As to `C[n+]1c2cc(N)ccc2cc2ccc(N)cc21` (tested in a mixture with another compound), the compound was called inactive in test [1] and in test [2]. In addition, the Potency in test [3] was 15.8 µM (active).

Turning to `CN1C2CCC1CC(OC(=O)c1c[nH]c3ccccc13)C2` (stereo not given), the outcome in test [1] and in test [2] was inactive. The Potency entry in test [3] is “inactive”.

Take `CC(=O)[C@H]1CC[C@H]2[C@@H]3C[C@H](C)C4=CC(=O)CC[C@]4(C)[C@H]3[C@@H](O)C[C@]12C`: the result in test [1] and in test [2] was inactive.

`CC[N+](CC)(CCNC(=O)C(=O)NCC[N+](CC)(CC)Cc1ccccc1Cl)Cc1ccccc1Cl`: the compound was classed as inactive in test [1] and in test [2].

Take `C=CCc1ccc(O)c(OC)c1`: the compound was classed as inactive in test [1].

Take `CCCCS(=O)(=O)N[C@@H](Cc1ccc(OCCCCC2CCNCC2)cc1)C(=O)O`: the compound was classed as inactive in test [1].

For `CCOc1ccc(Cc2nccc3cc(OCC)c(OCC)cc23)cc1OCC`, the call in test [1] and in test [2] was inactive.

For `COC(=O)C1=C(C)NC(C)=C(C(=O)O[C@@H]2CCCN(Cc3ccccc3)C2)[C@@H]1c1cccc([N+](=O)[O-])c1`, the call in test [1] and in test [2] was inactive.

`Cc1nc2n(c(=O)c1CCN1CCC(c3noc4cc(F)ccc34)CC1)CCC[C@H]2O`: the call in test [1] and in test [2] was inactive.

As for `CCOc1ccc2nc3cc(N)ccc3c(N)c2c1`, the result in test [1] and in test [2] was inactive.

Take `CNCC[C@@H](Oc1ccccc1C)c1ccccc1`: the call in test [1] and in test [2] was inactive.

In the case of `CCCN1CCCC[C@H]1C(=O)Nc1c(C)cccc1C`, the call in test [1] and in test [2] was inactive.

For `Cc1ccccc1C(=O)Nc1ccc(C(=O)N2CCCC(N(C)C)c3ccccc32)cc1` (stereo not given), the outcome in test [1] and in test [2] was inactive.

`NC[C@H]1O[C@H](O[C@H]2[C@H](O[C@@H]3O[C@H](CO)[C@@H](O)[C@H]3O)C(O)[C@H](N)C[C@@H]2N)[C@H](N)[C@@H](O)[C@@H]1O` (stereo not given in full): in test [1], the activity change, negative = inhibition is 16.5% [at 9.06 µM].

For `Cc1cc2c(cc1CC(=O)c1sccc1S(=O)(=O)Nc1onc(C)c1Cl)OCO2`, the outcome in test [1] and in test [2] was inactive.

In the case of `C[C@]12CCC(=O)C=C1CC[C@H]1[C@@H]3CC[C@](O)(C(=O)CO)[C@@]3(C)C[C@H](O)[C@@]12F`, the outcome in test [1] and in test [2] was inactive.

Take `CC(C)n1nc(-c2cc3cc(O)ccc3[nH]2)c2c(N)ncnc21`: the compound was classed as inactive in test [1] and in test [2].

Consider `Cc1cc(O)c(C(C)C)cc1Cl`, for which the compound was classed as inactive in test [1] and in test [2].

With `COc1ccc(CCN2CCC(Nc3nc4ccccc4n3Cc3ccc(F)cc3)CC2)cc1`, the compound was classed as inactive in test [1] and in test [2]. Besides, the Potency in test [3] was 31.6 µM (active).

Turning to `CC1(C)OC[C@@H](COC(=O)CCc2ccc(OC[C@@H](O)CNCCNC(=O)N3CCOCC3)cc2)O1`, the outcome in test [1] and in test [2] was inactive.

With `C/C=C(/C(=C/C)c1ccc(O)cc1)c1ccc(O)cc1`, the compound was classed as inactive in test [1] and in test [2].

For the compound `COc1ccc(C2C(=O)c3ccccc3C2=O)cc1`, the call in test [1] and in test [2] was inactive.

Take `NC[C@H]1O[C@H](O[C@H]2[C@H](O)[C@@H](O[C@H]3O[C@H](CO)[C@@H](O)[C@H](N)[C@H]3O)[C@H](N)C[C@@H]2N)[C@H](N)[C@@H](O)[C@@H]1O`: the compound was called inactive in test [1] and in test [2].

Turning to `CN(C)CCOc1ccccc1Cc1ccccc1`, the call in test [1] and in test [2] was inactive.

With `CC(C)(C)NC(=O)[C@@H]1CN(Cc2cccnc2)CCN1C[C@@H](O)C[C@@H](Cc1ccccc1)C(=O)N[C@H]1c2ccccc2C[C@H]1O`, the result in test [1] and in test [2] was inactive.

As to `CNC(=O)CN(CCN(CCN(CC(=O)[O-])CC(=O)NC)CC(=O)[O-])CC(=O)[O-].O.[Gd+3]`, the compound was classed as inactive in test [1] and in test [2].

`Cc1ccc(C(=O)C(C)CN2CCCCC2)cc1` (stereo not given): the call in test [1] and in test [2] was inactive.

As to `NC(=O)C(=O)N/N=C/c1ccc([N+](=O)[O-])o1`, the compound was called inactive in test [1] and in test [2].

Regarding `CN1[C@@H]2CC[C@H]1CC(OC(=O)c1c[nH]c3ccccc13)C2` (stereo not given in full), the compound was called inactive in test [1] and in test [2].

As for `Cc1ccc(Nc2c(F)cccc2Cl)c(CC(=O)O)c1`, the call in test [1] and in test [2] was inactive.

As to `O=c1[nH]c(=O)n([C@H]2CCCO2)cc1F`, the compound was called inactive in test [1] and in test [2].

With `CNCCC(Oc1ccccc1C)c1ccccc1` (stereo not given), the outcome in test [1] and in test [2] was inactive. The Potency entry in test [3] was “inactive”.

As to `O=C1OC(c2ccc(O)cc2)(c2ccc(O)cc2)c2ccccc21`, the result in test [1] and in test [2] was inactive. Moreover, the Potency result in test [3] is “inactive”.

`C[C@H]1[C@H](NC(=O)/C(=N/OC(C)(C)C(=O)O)c2csc(N)n2)C(=O)N1S(=O)(=O)O` (stereo in doubt): the compound was classed as inactive in test [1] and in test [2]. Moreover, in test [3], the Potency result is “inactive”.

Turning to `COC(=O)CCc1ccc(OCC(O)CNC(C)C)cc1` (stereo not given), the compound was called inactive in test [1] and in test [2].

Turning to `CC(=O)O[C@]1(C(C)=O)CC[C@H]2[C@@H]3C[C@H](C)C4=CC(=O)CC[C@]4(C)[C@H]3CC[C@@]21C`, the compound was classed as inactive in test [1] and in test [2].
